# Rows were chosen to be rich in hits. Some 13% of all compounds tested hit in one or more screens of this group.
# USP30 block = blocks human USP30 ubiquitin-rhodamine cleavage; Q70CQ3; purified USP30, Ub-rhodamine cleavage fluorescence; inhibition, % at 25 µM; 47,000 tested, 5.3% active; AID 1645860
# USP17 block = blocks human USP17 ubiquitin-rhodamine cleavage. A8MUK1. purified USP17, Ub-rhodamine cleavage fluorescence, 3 h. inhibition, % at 50 µM. 47,000 tested, 6.5% active
# USP8 block = blocks human USP8 ubiquitin-rhodamine cleavage. P40818. purified USP8, Ub-rhodamine cleavage fluorescence, 30 min. inhibition, % at 20 µM. 47,000 tested, 4.2% active. AID 1645853
# USP10 block = inhibitors of human USP10 deubiquitinase | Q14694 | purified USP10, Ub-rhodamine fluorescence, 60 min | inhibition, % at 20 µM | 47,000 tested, 1.1% active
# USP28 block = blocks human USP28 ubiquitin-rhodamine cleavage. 47,000 tested, 3% active. AID 1645857. purified USP28, Ub-rhodamine cleavage fluorescence, 30 min. Q96RU2. inhibition, % at 25 µM
# Active calls of the source: *; i = inactive; nt = no result given. Rule as the data show it: active = inhibition above about 30%; inactive = the rest.
SMILES,USP30 block,USP17 block,USP8 block,USP10 block,USP28 block
COCCN1C(=O)C[C@@H]2[C@H]1CCN2C(=O)c1cncc(C)c1,30.8*,7.0,-48.5,2.5,16.3
COc1ccc(CNC(=O)c2cc3ccccc3cc2OC)cc1OC,-11.9,-10.0,-3.9,-0.2,-8.9
CC(/C=C/C(O)=C1/C(=O)CNC1=O)=C\[C@@H](C)[C@H]1O[C@@]2(C)O[C@H](C=C[C@@]23CO3)[C@@H]1C,-19.2,-24.6,-24.6,-0.8,-7.0
Cc1cc(=O)n(CC(=O)N2CCCc3ccccc32)c(N2CCOCC2)n1,-14.3,-0.4,4.3,1.2,-2.1
CN1C(=O)COc2ccccc2CCCC[C@@H]2[C@H]1CCCN2C(=O)c1n[nH]c2c1CCC2,30.8*,6.4,9.5,0.6,12.0
CN(Cc1ccccc1)C(=O)CC(C)(C)CC1=NS(=O)(=O)c2ccccc2N1,11.8,-2.3,-0.4,-0.4,0.1
O=C(c1nccc2ccccc12)N1CCCCC1c1ccn2ccnc2n1 (stereo not drawn),7.2,8.9,-15.2,-3.8,8.4
COc1cc(O)cc2c1C(=O)O[C@@H](C[C@H]1CCC[C@H](C)O1)C2,0.1,-11.0,-0.7,-1.2,4.3
O=C(c1csc(S(=O)(=O)NC2CCCC2)c1)N1CCCCC1,22.5,8.0,19.9,-1.3,12.1
O=c1oc2ccccc2c2nn(-c3ccccn3)cc12,26.7,50.8*,7.5,4.5,-0.1
Cc1cc(C)cc(OC(C)C(=O)Nc2ccc3nsnc3c2)c1 (stereo not drawn),5.2,13.1,24.2,6.2,7.1
Cc1ccc(NC(=O)c2cccc(-c3nc(-c4ccccc4)no3)c2)nc1,25.7,35.3*,3.6,-0.4,19.4
CC(=O)Nc1ccc(C(=O)/C=C2\NCCc3cc4c(cc32)OCCCO4)cc1,-271.7,-141.0,44.5*,-6.1,-72.8
CC(=O)Nc1ccc(S(=O)(=O)NCc2ccc(C(=O)NCCN3CCCCCC3)cc2)cc1,-122.8,34.6*,-9.9,-6.0,-5.5
Cc1ccc(-c2nnc(-c3nnn(-c4ccc(C)cc4)c3C)o2)cc1,35.1*,25.1,22.6,3.8,14.6
COc1ccc2[nH]c(=O)c(C(c3nnnn3CCc3ccccc3)N3CCN(c4cccc(C(F)(F)F)c4)CC3)cc2c1 (stereo not drawn),nt,-137.4,-18.9,-3.7,nt
COc1ccc(C(=O)Nc2ccc(-n3nc(C(F)(F)F)cc3C(F)(F)F)cc2)cc1OC,-0.5,0.0,1.7,2.5,1.2
COc1cc(C2CCN(S(=O)(=O)c3ccc(F)cc3)CC2)on1,0.2,nt,-9.5,-0.8,-1.6
COc1ccccc1CN1C[C@@H]2OCC(=O)N(C3CCOCC3)[C@H]2C1,3.0,3.2,-2.2,-0.1,0.8
Cc1nn(-c2ccc(Cl)cc2)c2[nH]c(=O)c(CNCC3CCCO3)cc12 (stereo not drawn),i,-90.3,85.6*,4.5,-263.6
CCCc1nc(SCC(=O)Nc2ccccc2)c2c(=O)n(C)c(=O)n(C)c2n1,30.7*,24.3,18.5,8.5,11.6
c1cncc(-c2nc(Nc3ccc4c(c3)OCCO4)c3ccccc3n2)c1,52.8*,42.0*,28.3,-0.9,43.7*
COc1ccc(NC(=O)c2ccnc(Nc3cccc(OC)c3)c2)cc1,7.3,32.1*,4.7,-4.4,10.9
Cc1ccc(N(CC(=O)NCc2ccncc2)S(=O)(=O)c2ccccc2)c(C)c1,9.8,0.6,3.5,2.5,7.8
Cc1ccc(NC(=O)Cn2cc(-c3nc(C4CC4)no3)ccc2=O)cc1C,-24.2,18.0,11.3,16.4,1.1
SMILES,USP30 block,USP17 block,USP8 block,USP10 block,USP28 block
O=C(NC(c1ccccc1)c1nnc(-c2ccccc2)o1)c1ccccc1Cl (stereo not drawn),32.0*,39.4*,0.4,2.7,7.3
CC(C)Cn1cc(OC(=O)c2ccc(F)cc2)c2c1nc(-c1ccc(F)cc1)n1c3ccccc3nc21,i,-186.5,-180.3,-9.7,-281.9
N#Cc1c(SCc2ccccc2)nc(-c2ccccc2F)c2c1CCCC2,12.3,9.2,11.8,1.3,8.5
O=c1[nH]c(=O)n(Cc2ccccc2)c2c1CN(CCc1ccccc1)CN2,35.6*,35.0*,19.4,16.5,15.5
CCc1ccc(-n2c(=O)[nH]c3c(c2=O)C(C)(C)Cc2ccccc2-3)cc1,-0.8,37.2*,18.5,1.5,3.4
COc1ccc(C(CNS(=O)(=O)c2ccc(OC)cc2)N2CCN(C)CC2)cc1 (stereo not drawn),-1.4,-1.8,-3.5,0.3,-17.9
O=C(CCCCn1c(=O)c2ccccc2n(CC(=O)NCCC2=CCCCC2)c1=O)NCc1ccc2c(c1)OCO2,nt,32.7*,-0.8,13.0,nt
Cc1cccc(-n2c3c(c(=O)[nH]c2=O)CN(CCc2ccccc2)CN3)c1,-0.6,-5.6,-1.8,0.1,-3.3

# From PubChem
